Experimental findings from PubChem BioAssay (Tox21) are described below.

Test [1] is described as follows: qHTS assay to identify small molecule agonists of the estrogen receptor alpha (ER-alpha) signaling pathway in the presence of an antagonist - cell viability counter screen (AID 1259386). Further: series mostly up to about 92 µM; nearly all actives have a fitted effect of over 30% in size. In short, it runs like this: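 Compounds tested at 15 concentrations for 22 h at 37C alongside 10.0nM (final) ICI-182,780 antagonist, in VM7Luc4E2 cells grown in phenol red-free, charcoal-stripped medium. Viability read by CellTiter-Fluor fluorescence after 1 h reagent incubation.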
In general terms: qHTS replaces the single test concentration by a dilution series.

The target of test [2] is Progesterone receptor (Homo sapiens) (UniProt P06401). In words: qHTS assay to identify small molecule agonists of the progesterone receptor (PR) signaling pathway (AID 1346784; calls by dose curve; further: nearly all actives have a fitted effect of over 30% in size). In short, it runs like this:
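The screen uses PR-UAS-bla HEK 293T cells in charcoal-stripped serum (2%). Compounds are applied for 16 hr at 37C after a 6 hr pre-incubation, and reporter activity is detected with a FRET beta-lactamase substrate after 2 hr at room temperature.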

The target is the same in test [3]. In words: qHTS assay to identify small molecule antagonists of the progesterone receptor (PR) signaling pathway (AID 1346795; active means well fitted inhibition curve with a large enough effect in the signal ratio in the repeat runs, not every such curve was filed as active; the % refers to the signal ratio; further: potency means the concentration at half of the fitted maximal effect). An outline of the steps:
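After 6 hr plating at 37C in 2% stripped-serum medium, PR-UAS-bla HEK293T cells got compounds, then 1 nM R5020. Sixteen hours later, LiveBLAzer substrate was applied for 2 hr at room temperature and fluorescence was recorded.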

A short description of test [4]: qHTS assay to identify small molecule agonists of the progesterone receptor (PR) signaling pathway - cell viability counter screen (AID 1346799; calls by dose curve; further: nearly all actives have a fitted effect of over 45% in size). In short, it runs like this: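 Viability was scored by ATP luminescence (CellTiter-Glo, 30 min, room temperature) in the same wells used for the reporter readout, after 16 hr compound exposure of PR-UAS-bla HEK293T cells.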

Test [5] in a line: qHTS assay to identify small molecule antagonists of the TGF-beta/Smad signaling pathway - cell viability counter screen (AID 1346824). Further: nearly all actives have a fitted effect of over 50% in size. An outline of the steps:
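SBE-bla HEK 293T cells, incubated overnight, then compound plus 0.25 ng/mL TGF-beta1 (stock added) for 5 hr at 37 C. Viability was read in the same wells by CellTiter-Glo luminescence after 30 min at room temperature.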

A short description of test [6]: qHTS assay to identify small molecule agonists of the TGF-beta/Smad signaling pathway - cell viability counter screen (AID 1346829). Further: top concentration of the series differs between compounds; nearly all actives have a fitted effect of over 45% in size. An outline of the steps:
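Compound-treated SBE-bla HEK 293T cells (5 hr, 37 C) were assessed for viability with CellTiter-Glo in parallel with the reporter read.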

Test [7] is described as follows: qHTS assay to identify small molecule agonists of the TGF-beta/Smad signaling pathway (AID 1346859; active means well fitted activation curve with a large enough effect in the signal ratio in the repeat runs, not every such curve was filed as active; the % refers to the signal ratio; further: series mostly up to about 77 µM). An outline of the steps: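 Dual-wavelength fluorescence (460/530 nm emission) quantified beta-lactamase expression under the Smad binding element in HEK 293T cells following 5 hr compound treatment at 37 C.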
For test [8], the target named is Thyrotropin-releasing hormone receptor (Homo sapiens) (UniProt P34981). Put plainly: qHTS assay to identify small molecule antagonists of the thyrotropin-releasing hormone receptor (TRHR) signaling pathway (AID 1346877; active means well fitted inhibition curve with a large enough effect in the repeat runs, not every such curve was filed as active; further: series mostly up to about 51 µM). An outline of the steps:
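Antagonist mode: after a 5 min room-temperature compound exposure, cells were stimulated with 1 nM (final) TRH. Dye-loaded TRHR-HEK293 cells were used, and calcium-dependent fluorescence was followed for 3 min, with 15-point titrations run in triplicate.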

Test [9] shares this target. Put plainly: qHTS assay to identify small molecule agonists of the thyrotropin-releasing hormone receptor (TRHR) signaling pathway (AID 1346891; calls by dose curve;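 further: HEK293 cells expressing TRHR with calcium dye readout; series mostly up to about 58 µM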). An outline of the steps: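 Kinetic fluorescence (3 min, 1 s intervals) reported intracellular calcium after compound transfer onto TRHR-Hek293 cells pre-loaded with dye for 2 h at 37 °C.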
Test [10] can be described thus: Caspase-3/7 induction in HepG2 cells by small molecules, qHTS assay (AID 1346978). Further: nearly all actives have a fitted effect of over 15% in size. In short, it runs like this: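 Wild-type HepG2 cells, 2,000/well, settled 5 hr at 37 C and 5% CO2, then compound-treated for 17 hr; caspase-3/7 activity read by luminescent Caspase-Glo 3/7 after 30 min at room temperature.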
The nature of test [11]: Caspase-3/7 induction in CHO-K1 cells by small molecules, qHTS cell viability counter screen (AID 1346979). Further: nearly all actives have a fitted effect of over 35% in size. Further: potency means the concentration at half of the fitted maximal effect. In short, it runs like this: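 Seeding: 1,500 CHO-K1 cells/well. Rest: 5hr, 37C. Treatment: compounds in DMSO, 16hr. Read: CellTiter-Fluor, 1hr, fluorescence.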
The nature of test [12]: Caspase-3/7 induction in CHO-K1 cells by small molecules, qHTS assay (AID 1346980). Further: nearly all actives have a fitted effect of over 15% in size. In short, it runs like this: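 Wild-type CHO-K1 cells exposed to compounds for 17hr at 37 C, 5% CO2. Caspase-3/7 activity then measured by Caspase-Glo 3/7 luminescence after 30min at room temperature.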
The nature of test [13]: Caspase-3/7 induction in HepG2 cells by small molecules, qHTS cell viability counter screen (AID 1346981). Further: series mostly up to about 92 µM; nearly all actives have a fitted effect of over 30% in size. In short, it runs like this:
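CellTiter-Fluor fluorescence measured viability in the same wells used for Caspase-Glo 3/7. HepG2 (wild type) at 2,000 cells/well were pre-incubated 5 hr, dosed, and given reagent at 16 hr, with 1 hr further at 37C.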

Test [14] deals with Nuclear receptor subfamily 1 group I member 2 (Homo sapiens) (UniProt O75469). In words: Human pregnane X receptor (PXR) small molecule agonists, qHTS assay (AID 1346982). Further: nearly all actives have a fitted effect of over 35% in size. Further: potency means the concentration at half of the fitted maximal effect. In short, it runs like this: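 Agonist mode: luminescence from ONE-Glo after 24 h compound exposure at 37C in HepG2 cells carrying hPXR-responsive CYP3A4 luciferase, plated in charcoal-stripped serum medium 5 h beforehand.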

Test [15] deals with Cytochrome P450 2D6 (Homo sapiens) (UniProt P10635). In words: Cytochrome P450 Family 2 Subfamily D Member 6 (CYP2D6) small molecule antagonists: luciferase reporter qHTS assay (AID 1671196). Further: nearly all actives have a fitted effect of over 50% in size. Further: potency means the concentration at half of the fitted maximal effect. In short, it runs like this:
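CYP2D6 activity was followed as luminescence from its luciferin product after a 1 h NADPH-driven reaction at room temperature. Enzyme-substrate mix and compound were pre-incubated for 10 min, and the signal was read 20 min after adding detection reagent.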
A general note: In a reporter assay the amount or activity of a reporter protein is the signal.

Test [16] is described as follows: qHTS assay to identify small molecule antagonists of the progesterone receptor (PR) signaling pathway - cell viability counter screen (AID 1346798). Further: series mostly up to about 92 µM; nearly all actives have a fitted effect of over 50% in size. In short, it runs like this: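 Viability was determined by ATP-based luminescence (CellTiter-Glo) in PR-UAS-bla HEK293T cells cultured in 2% charcoal-stripped serum and incubated 16 hr with compounds under R5020 stimulation.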

Test [17] in a line: Human pregnane X receptor (PXR) small molecule agonists, qHTS cell viability counter screen (AID 1346977). Further: nearly all actives have a fitted effect of over 50% in size. Further: potency means the concentration at half of the fitted maximal effect. In short, it runs like this:
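HepG2 cells stably carrying the PXR-Luc reporter are cultured with 5% charcoal-stripped FBS and treated with compounds for 24hr. CellTiter-Fluor is added at 23hr and fluorescence is read after 1hr.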

For test [18], the target named is Nuclear receptor subfamily 1 group I member 2 (Rattus norvegicus) (UniProt Q9R1A7). In words: Rat pregnane X receptor (rPXR) activation by small molecules, qHTS assay (AID 1346983). Further: nearly all actives have a fitted effect of over 20% in size. Particulars: rPXR luciferase reporter cells, One-Glo luminescence, 24 h; stronger effect = higher value. An outline of the steps:
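Cell-based rPXR activation assay: rPXR cells, 2,000 per well, rested 5hr at 37 C, then exposed to compounds in DMSO for 24 hr at 37 C. Luciferase activity read by One-Glo luminescence after 30 min at room temperature.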

The target in test [19] is Nuclear receptor subfamily 1 group I member 2 (Homo sapiens) (UniProt O75469). In words: Human pregnane X receptor (PXR) activation by small molecules, qHTS assay (AID 1346985). Further: nearly all actives have a fitted effect of over 40% in size. In short, it runs like this: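 DPX-2 cells (HepG2 co-transfected with a PXR response element and a CYP3A4-promoter luciferase construct) were seeded at 2,000 per well, rested 5 hr at 37C, then exposed to DMSO-dissolved compounds for 24 hr. Activation was read as luciferase luminescence.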

Unmarked numbers belong to inactive results. Records with an inconclusive call do not appear. Activity calls are given as the source filed them. Unless noted, the call rests on the fitted dose curve; in most records, active means well fitted curve in the direction sought with a large enough effect in the repeat runs; inconclusive means weak or mixed curves; inactive means no such curve, though single readings can be large; an effect the other way counts as inactive or inconclusive.
On the % scale 0 is the no-effect control and ±100 the full control effect.

Progesterone receptor (Homo sapiens), sequence (P06401 whole entry, looked up): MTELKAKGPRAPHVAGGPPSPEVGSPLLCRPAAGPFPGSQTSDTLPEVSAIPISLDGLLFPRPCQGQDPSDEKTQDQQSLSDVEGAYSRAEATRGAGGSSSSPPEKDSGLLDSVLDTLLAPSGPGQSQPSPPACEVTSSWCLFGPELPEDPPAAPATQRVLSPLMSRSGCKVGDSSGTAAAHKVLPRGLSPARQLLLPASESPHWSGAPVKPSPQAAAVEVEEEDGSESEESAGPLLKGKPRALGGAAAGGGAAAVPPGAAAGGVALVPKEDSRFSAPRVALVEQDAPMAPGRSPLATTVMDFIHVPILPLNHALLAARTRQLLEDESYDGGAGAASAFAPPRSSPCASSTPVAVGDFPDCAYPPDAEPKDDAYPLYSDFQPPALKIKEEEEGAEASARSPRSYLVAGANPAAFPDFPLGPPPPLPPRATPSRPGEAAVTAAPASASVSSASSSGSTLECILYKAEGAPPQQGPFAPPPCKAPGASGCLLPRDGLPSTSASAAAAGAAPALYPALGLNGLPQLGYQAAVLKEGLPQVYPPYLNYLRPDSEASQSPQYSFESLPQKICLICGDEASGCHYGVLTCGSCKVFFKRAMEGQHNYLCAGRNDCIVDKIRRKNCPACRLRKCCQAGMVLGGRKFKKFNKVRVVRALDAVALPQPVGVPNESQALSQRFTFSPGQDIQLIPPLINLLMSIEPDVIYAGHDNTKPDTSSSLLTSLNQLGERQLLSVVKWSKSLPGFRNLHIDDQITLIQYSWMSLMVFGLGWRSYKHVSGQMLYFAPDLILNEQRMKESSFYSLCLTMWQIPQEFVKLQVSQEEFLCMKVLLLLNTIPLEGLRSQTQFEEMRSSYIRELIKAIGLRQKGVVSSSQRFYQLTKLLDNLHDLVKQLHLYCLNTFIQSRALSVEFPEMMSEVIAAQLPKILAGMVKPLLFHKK
Thyrotropin-releasing hormone receptor (Homo sapiens), sequence (P34981 whole entry, looked up): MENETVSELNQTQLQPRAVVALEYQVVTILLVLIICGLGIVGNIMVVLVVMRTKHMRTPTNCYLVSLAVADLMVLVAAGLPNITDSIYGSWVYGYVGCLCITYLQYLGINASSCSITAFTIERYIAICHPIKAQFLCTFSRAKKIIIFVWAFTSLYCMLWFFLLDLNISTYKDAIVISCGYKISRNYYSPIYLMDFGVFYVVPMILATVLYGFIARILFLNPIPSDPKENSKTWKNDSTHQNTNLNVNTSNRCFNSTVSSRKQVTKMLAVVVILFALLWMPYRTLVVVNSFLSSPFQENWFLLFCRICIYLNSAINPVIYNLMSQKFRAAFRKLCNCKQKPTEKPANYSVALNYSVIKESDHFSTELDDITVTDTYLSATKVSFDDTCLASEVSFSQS
Nuclear receptor subfamily 1 group I member 2 (Homo sapiens), sequence (O75469 whole entry, looked up): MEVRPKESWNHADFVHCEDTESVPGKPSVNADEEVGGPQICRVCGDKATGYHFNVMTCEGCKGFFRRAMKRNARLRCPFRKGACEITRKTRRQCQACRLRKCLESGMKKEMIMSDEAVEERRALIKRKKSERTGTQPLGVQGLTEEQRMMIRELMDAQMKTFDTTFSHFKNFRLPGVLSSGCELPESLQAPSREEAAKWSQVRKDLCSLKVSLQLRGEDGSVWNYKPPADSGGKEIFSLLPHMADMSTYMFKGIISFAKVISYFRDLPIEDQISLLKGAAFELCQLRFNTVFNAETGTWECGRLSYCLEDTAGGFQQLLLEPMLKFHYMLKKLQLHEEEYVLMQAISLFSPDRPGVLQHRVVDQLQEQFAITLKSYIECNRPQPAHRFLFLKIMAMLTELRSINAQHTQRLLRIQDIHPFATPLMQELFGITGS
Cytochrome P450 2D6 (Homo sapiens), sequence (P10635 whole entry, looked up): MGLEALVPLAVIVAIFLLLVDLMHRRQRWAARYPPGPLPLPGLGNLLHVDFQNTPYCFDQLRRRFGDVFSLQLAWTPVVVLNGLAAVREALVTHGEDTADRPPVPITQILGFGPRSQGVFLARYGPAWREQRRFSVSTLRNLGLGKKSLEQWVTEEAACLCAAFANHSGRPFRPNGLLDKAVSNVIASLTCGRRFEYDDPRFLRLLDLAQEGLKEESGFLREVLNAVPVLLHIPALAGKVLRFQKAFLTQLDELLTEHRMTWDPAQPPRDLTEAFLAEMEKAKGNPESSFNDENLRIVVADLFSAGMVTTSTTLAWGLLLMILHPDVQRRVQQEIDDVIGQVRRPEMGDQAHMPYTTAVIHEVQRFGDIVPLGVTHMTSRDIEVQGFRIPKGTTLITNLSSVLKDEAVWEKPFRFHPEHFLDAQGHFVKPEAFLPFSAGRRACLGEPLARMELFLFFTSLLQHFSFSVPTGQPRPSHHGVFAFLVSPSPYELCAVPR
Nuclear receptor subfamily 1 group I member 2 (Rattus norvegicus), sequence (Q9R1A7 whole entry, looked up): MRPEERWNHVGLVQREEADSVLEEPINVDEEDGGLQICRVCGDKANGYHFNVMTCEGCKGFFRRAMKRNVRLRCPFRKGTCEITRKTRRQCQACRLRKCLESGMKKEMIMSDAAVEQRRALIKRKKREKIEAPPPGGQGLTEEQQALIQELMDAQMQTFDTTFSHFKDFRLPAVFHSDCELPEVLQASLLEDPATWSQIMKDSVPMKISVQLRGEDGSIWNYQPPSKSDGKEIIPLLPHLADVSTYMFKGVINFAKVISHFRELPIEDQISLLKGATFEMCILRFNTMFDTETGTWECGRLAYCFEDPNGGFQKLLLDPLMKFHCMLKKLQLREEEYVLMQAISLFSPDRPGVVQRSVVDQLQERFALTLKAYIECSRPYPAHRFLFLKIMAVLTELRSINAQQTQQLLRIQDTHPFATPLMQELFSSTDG

As for `CC(C)(C)C1CCC(=O)CC1`, the Potency entry in test [1], in test [2], in [3], in test [4], in test [5] and in [6] was “inactive” each time. For the same molecule, the Potency result in [7], in [8], in [10], in test [11], in test [12] and in test [13] was “inactive” each time. Also, the Potency entry in [14] and in [15] was “inactive” each time. Moreover, the molecule was classed as inactive in test [9].

On to `CCCCCCCC`, for which the Potency result in test [1], in test [2], in test [3], in test [4], in test [5] and in test [7] was “inactive” each time. Also, the Potency entry in test [8], in [10], in test [11], in test [12], in test [13] and in [14] was “inactive” in each case. Besides, the result in [9] was inactive.

Take `CCCC(=O)OC(C)(C)Cc1ccccc1`: the Potency result in test [1], in test [2], in test [3], in [16], in [5] and in test [7] was “inactive” in each case. In addition, the Potency result in [8], in test [10], in test [11], in test [12] and in test [13] was “inactive” in each case. The molecule was called inactive in test [9].

As for `CCC(COC(=O)CCS)(COC(=O)CCS)COC(=O)CCS`, the Potency result in test [1], in test [2], in test [3], in test [16], in test [5] and in test [7] was “inactive” in each case. Also, the Potency result in test [8], in test [17], in test [10], in test [11], in [12] and in test [13] was “inactive” in each case. In test [15], the Potency entry was “inactive”. Further, the call in test [9] was inactive. Also, the Potency in test [14] was 21.7 µM (active).

As for `Cc1nc(-c2ccc(Cl)cc2)oc1COC(C)(C)C(=O)O`, the Potency entry in test [1], in [2], in test [3], in [16], in test [5] and in [7] was “inactive” in each case. For the same molecule, the Potency result in test [8], in test [11], in test [12], in test [13], in [14] and in [19] was “inactive” each time. In [15], the Potency entry was “inactive”. In addition, in [9], the result was inactive. Further, the max activation in test [18] was -7.31%.

In the case of `O=c1[nH]c2ccccc2n1CCCN1CCN(C(c2ccccc2)c2ccccc2)CC1`, the Potency result in [1], in test [2], in test [5], in [6] and in [12] was “inactive” in each case. The Potency in test [3] is 29.8 µM (active); in test [17] it was 33.5 µM (active); in [14], 4.22 µM (active); in test [15], 0.692 µM (active).

As for `CCO[C@@H]1O[C@H](C(COCc2ccccc2)OCc2ccccc2)[C@H](OCc2ccccc2)[C@H]1O` (some centres not stated), the Potency result in [1], in [2], in test [4], in test [5], in test [6] and in test [7] was “inactive” each time. Further, the Potency result in test [8], in test [10] and in [12] was “inactive” in each case. Further, the Potency was 26.6 µM (active) in [3], 29.8 µM (active) in test [11] and 38.9 µM (active) in test [15]. For the same molecule, in test [9], the result was inactive.
